Measles CPE = compounds protecting cells from measles virus cytopathic effect, primary screen, measles RdRp inhibitor project, single point, MLSMR library, absorbance; Measles virus-infected cells, CPE protection; protection (pct of control), % at 4 µM; 1.5% of 140,000 active; in the data active = protection mostly above about 24%, no sharp cut-off; inactive = mostly below about 26%
MT1-MMP txn act = MT1-MMP promoter reporter activation – cell-based, luciferase luminescence, primary screen. 0.16% of 86,000 active. HT1080 MT1-MMP promoter luciferase reporter, overnight; hits give high values. activation factor at 10 µM;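 active = activation factor of at least 2 for MT1-MMP transcription at 10 µM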
Smad3 inh = Smad3/FoxH1 peptide binding inhibitors, primary screen, biochemical, TR-FRET; 0.29% of 88,000 active; TR-FRET Smad3/Dy647-FoxH1 peptide binding, europium anti-His; inhibition, % at 25 µM; Mothers against decapentaplegic homolog 3 (Homo sapiens), P84022;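 active = compounds that reduce the energy-transfer binding signal between the protein and its labelled peptide by more than half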
Target sequence (P84022 whole entry, looked up): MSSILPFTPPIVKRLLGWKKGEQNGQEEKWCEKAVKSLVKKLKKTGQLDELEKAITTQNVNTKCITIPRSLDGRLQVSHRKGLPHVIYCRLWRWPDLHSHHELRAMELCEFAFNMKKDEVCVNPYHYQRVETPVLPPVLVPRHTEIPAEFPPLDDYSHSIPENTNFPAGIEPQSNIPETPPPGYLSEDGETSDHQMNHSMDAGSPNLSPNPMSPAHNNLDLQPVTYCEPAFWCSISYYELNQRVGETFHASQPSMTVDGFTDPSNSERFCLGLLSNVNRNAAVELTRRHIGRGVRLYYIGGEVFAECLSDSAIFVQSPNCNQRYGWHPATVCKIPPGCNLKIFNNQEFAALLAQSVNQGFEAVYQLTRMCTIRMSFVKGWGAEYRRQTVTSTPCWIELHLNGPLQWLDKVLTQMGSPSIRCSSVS
A number is an active result; . = inactive; / = not tested or not shown. Only some compounds are listed: those with a hit (about 1.7% of all), similar ones and a draw of the others.

SMILES	Measles CPE	MT1-MMP txn act	Smad3 inh
CCOc1ccc(C(=S)N2CCCC2)cc1OC	.	/	/
CN1CCN(c2ncnc3c2[nH]c2ccc(F)cc23)CC1	50	.	.
COc1ccc(Nc2oc(-c3ccc(Cl)cc3)nc2C#N)cc1	.	2.2	.
COc1cccc(NC(C(=O)Nc2cccc(C(C)=O)c2)c2ccccc2)c1 (stereo not given)	.	/	/
COC(=O)N1CC=CC1(C)C(=O)NCc1ccc(C)o1 (stereo not given)	/	.	/
O[C@H](CNc1ccccn1)c1ccccc1	/	/	.
O=C(C(c1ccccc1)c1ccccc1)N1CCC(c2nc(-c3ccccc3Cl)no2)CC1	37.0	.	.
CCN=C1Sc2nc3ccc(OCC)cc3cc2CN1CCOC	.	/	/
COc1ccccc1OC(=O)c1cc(Cl)nc2ccccc12	.	/	/
NC1=N[C@@H](c2ccc(Cl)cc2)N(c2ccc(S(N)(=O)=O)cc2)C(N)=N1	/	/	.
CC[C@@H]1CC(=O)N(SC[C@H](N)C(=O)O)C1=O	/	/	.
N/C(=N\OC(=O)c1ccco1)c1ccccc1	.	2	.
C[C@@H](C(=O)Nc1ccc2ccccc2c1)[C@H]1C[C@]1(C)[C@H](NC(=O)OCc1ccccc1)c1ccccc1	38	.	/
CCOC(=O)CSc1nc2cc(C(=O)N3CCCC3)ccc2c(=O)n1Cc1ccccc1	25	.	.
Cc1nc2nc(C)c(CCC(=O)N3CCc4ccccc43)c(C)n2n1	.	.	.
CN1[C@@H](c2ccccc2)CC(=NO)C[C@H]1c1ccccc1	/	/	.
COC(=O)c1ccc(C#CC(NP(=O)(c2ccccc2)c2ccccc2)c2ccccc2)cc1 (stereo not given)	/	.	/
C(=N\Nc1nnc2c(n1)[nH]c1ccccc12)/c1cccnc1	/	/	.
CN(C)c1ccccc1CN1CCCN(Cc2ccccc2N(C)C)C1c1ccncc1	/	/	.
COc1cc(CN(C(=S)NCC(=O)NC2CC2)C2CCCC2)cc(OC)c1OC	.	/	/
Cn1c(=O)c2c(ncn2CCSS(=O)(=O)O)n(C)c1=O	/	/	.
O=c1c2c3c(sc2nc2n1CCC2)CCC3	36	/	.
Cc1cc(OC2CCCCC2)nc(-c2ccccc2O)n1	.	.	.
CC(C)Oc1ccc(C(CC(=O)NCc2ccco2)c2ccccc2)cc1 (stereo not given)	24	.	.
CCOCCCNC(=S)NNC(=O)CCn1nc(C)c(Br)c1C	39	/	/
SMILES	Measles CPE	MT1-MMP txn act	Smad3 inh
COC(=O)C1(Cc2ccccc2)C=C2C(=C(c3ccccc3)C(=O)C2C)CN1 (stereo not given)	/	.	/
N/C(=N\c1nc2c(c(=O)[nH]1)CCC2)Nc1ccccc1	48	/	/
CCOc1ccc(C(=O)N2CCCC2)cc1OC	33	.	.
CCn1c(COc2ccc(C)cc2)nnc1SCC(=O)C(C)(C)C	.	.	.
CCOC(=O)C(=O)NNc1ccccc1C	.	/	/
NC(=O)COc1ccc(C2c3c(oc4ccccc4c3=O)C(=O)N2CC2CCCO2)cc1 (stereo not given)	.	.	77
Cc1c(C(=O)Nc2ccccc2)oc2c1C(=O)CC(C)(C)C2	.	.	.
O=C(O)c1cccc2cccnc12	.	/	.
Cc1ccc2c(c1)N(C(=O)CCC(=O)O)CCO2	28	/	/
CN1CCC[C@H]1c1cccnc1.O=C(O)c1ccccc1O.O=C([OH2+])c1ccccc1O.O=C([OH2+])c1ccccc1O.O=C([OH2+])c1ccccc1O.[Cu]	/	/	97
N#C/C(=C(/O)C(=O)O)c1ccc(-c2cccc3ccccc23)cc1	/	/	.
Cc1cc(C(=O)Cn2cncn2)c(C)n1CCc1ccc(F)cc1	68	.	.
Cc1cc(C)n(C(=O)CN2C(=O)c3ccccc3C2=O)n1	.	.	/
COC(=O)[C@@H]1C[C@@H]2CC[C@@H](O)C[C@@H]2N1Cc1ccc(N2CCOCC2)cc1	/	.	/
Cc1ccc(N=c2oc3cc(O)ccc3cc2C(N)=O)cc1	.	.	.
CCC1=C2CC[C@H]3C(=O)N(C)C(=O)[C@H]3[C@H]2[C@@]2(C)C(=O)N(CC3CC3)C(=O)N2C1=O	/	.	/
Nc1nc(SC/C=C/C2CCCCC2)c2[nH]cnc2n1	/	/	.
O=C(NCCO)c1ccc(Cl)cc1	/	/	57.6
Cc1c2ccccc2c(CSC(=N)N)c2ccccc12	/	/	.
CCC(C)NC(=O)c1cc(CC(C)C)on1 (stereo not given)	54	.	.
CCOC(=O)C1CCN(C(=O)CSCc2nc(-c3ccc(OCC)cc3)oc2C)CC1	.	.	.
COc1cc(/C=N/OCC(=O)NC2CCCCC2)ccc1OCc1ccccc1	86	/	/
COc1ccc(-n2c(C)nc(=O)c(-c3ccccc3)c2C)cc1	.	.	.
C[C@H](Br)C(=O)Nc1ccc(C(=O)O)c(O)c1	/	/	.
CCCC(=O)Nc1ccc2oc(-c3ccncc3)nc2c1	37	.	.
SMILES	Measles CPE	MT1-MMP txn act	Smad3 inh
Cc1c(NC(=O)C2(C)CCCCC2)c(=O)n(-c2ccccc2)n1C	.	.	.
CC(=O)N[C@@H](c1ccccc1)[C@]1(C)C[C@H]1[C@@H](C)C(=O)Nc1ccc2ccccc2c1	/	.	/
CC(CCC(=O)O)(c1cc(Br)c(O)c(Br)c1)c1cc(Br)c(O)c(Br)c1	/	/	.
N#Cc1cc2c(nc1SC1CCCCC1O)CCCC2 (stereo not given)	.	.	93
Cc1nc(CCNC(=O)Cc2ccc(Cl)cc2)cs1	39	/	.
CCCCn1c(-c2ccccc2)nc2c(=O)n(C)c(=O)[nH]c21	.	.	.
CC1CC(C)CN(C(=O)C2CCCN(S(=O)(=O)c3cccc4nonc34)C2)C1 (stereo not given)	53	/	.
Cc1nn(Cc2ccccc2)c(C)c1NC(=O)CSc1nc(-c2ccccc2)nc2c1cnn2-c1ccccc1	.	.	.
O=C(O)CSc1ccc(N=C=S)cc1	/	/	.
O=C(Nc1ccc(Cl)c(Cl)c1)c1ccc(Cn2c(=O)[nH]c3ccsc3c2=O)cc1	23	/	/
COc1cc(/C=C/C(=O)NCCN2CCOCC2)cc(OC)c1OC	.	/	/
CC(C)c1cccc2nc3c(c([Si](C)(C)C(C)(C)C)c12)Cn1c-3cccc1=O	/	.	/
O=C(CN1C(=O)c2ccccc2S1(=O)=O)N1CCN(c2ccccc2)CC1	.	.	.
O=C(CSc1ccccc1C(=O)O)NCc1ccco1	.	.	.
COCCn1c(-c2cccc([N+](=O)[O-])c2)nc2c1c(=O)[nH]c(=O)n2Cc1ccccc1	27	/	/
O=C(CN1CCN(C(=O)c2ccco2)CC1)Nc1cc(Cl)ccc1Cl	69	.	.
CCS(=O)(=O)N1Cc2ccccc2CC1C(=O)OCC(=O)Nc1ccc(C)cc1 (stereo not given)	.	.	/
COCCN1C(=O)N[C@@H](CCc2ccccc2)C(C(C)=O)=C1C	.	/	/

Screening results: PubChem, several laboratories
